Records with an inconclusive call do not appear. Calls of active or inactive are those of the source. Unless noted, calls follow the shape of the dose curve; as a rule, active = well fitted curve in the direction sought with a large enough effect in the repeat runs; inconclusive = weak or mixed curves; inactive = no such curve, though single readings can be large; an effect the other way counts as inactive or inconclusive.
Tests used:
[1] = qHTS assay to identify small molecule agonists of the hypoxia (HIF-1) signaling pathway - cell viability counter screen (AID 1224844; calls by dose curve; also: nearly all actives have a fitted effect of over 50% in size)
Procedure, shortened: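 HRE-bla ME-180 cells in medium with 0.5% dialyzed FBS were preincubated 5 hrs at 37C, exposed to compounds for 17 hrs, then viability was read as CellTiter-Glo luminescence after 30 min at room temperature, in the reporter wells.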

[2] = qHTS assay to identify small molecule agonists of H2AX (AID 1224845; active = well fitted activation curve with a large enough effect in the signal ratio in the repeat runs, not every such curve was filed as active; the % refers to the signal ratio)
Procedure, shortened: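 Wild-type CHO-K1 cells plated overnight, then exposed 3 hr at 37C to compounds at 15 concentrations (0.76% DMSO). Lysed, then HTRF anti-pH2AX(S139)-cryptate/anti-H2AX-d2 detection after 24 hr at room temperature; emissions 665 and 620 nm.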

[3] = qHTS assay to identify small molecule agonists of the hypoxia (HIF-1) signaling pathway (AID 1224846; active = well fitted activation curve with a large enough effect in the signal ratio in the repeat runs, not every such curve was filed as active; the % refers to the signal ratio)
Procedure, shortened: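 HRE-bla ME-180 cells (beta-lactamase reporter under hypoxia response element) were plated at 2,000 cells/well in medium with 0.5% dialyzed FBS, rested 5 hrs, then given compounds in DMSO for 17 hrs at 37C, 5% CO2. Reporter induction was read with CCF4-AM FRET substrate.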

[4] = qHTS assay to identify small molecule agonists of H2AX - cell viability counter screen (AID 1224847; calls by dose curve; also: top concentration of the series differs between compounds; nearly all actives have a fitted effect of over 30% in size)
Procedure, shortened: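 CHO-K1 cells plated overnight at 37C, then exposed 3 h at 37C to compounds at 15 concentrations (0.76% DMSO final). Viability by CellTiter-Glo luminescence after 30 min at room temperature.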

[5] = qHTS assay to identify small molecule antagonists of the estrogen related receptor (ERR) signaling pathway from Tox21 library (AID 1224848); also: nearly all actives have a fitted effect of over 50% in size
Procedure, shortened: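 Screening used an ERR reporter line supplied by NTP, exposed for 18 h at 37 C to library compounds delivered in DMSO. Signal was luciferase luminescence developed with ONE-Glo at room temperature for 30 min.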

[6] = qHTS assay to identify small molecule agonists of the estrogen related receptor (ERR) signaling pathway from Tox21 library (AID 1224849; calls by dose curve; also: nearly all actives have a fitted effect of over 15% in size); conditions: ERR reporter cell line, ONE-Glo luciferase, 18 h; at 92.4 µM (top of the series) unless noted
Procedure, shortened: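 ERR reporter cell line (NTP) seeded, rested 6 h at 37 C/5% CO2, then pinned with Tox21 compounds in DMSO. After 18 h at 37 C, ONE-Glo luciferase luminescence was read following 30 min at room temperature.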

[7] = qHTS RealTime-Glo MT Cell Viability Assay in HepG2 cells - 24 hour (AID 1224867); also: nearly all actives have a fitted effect of over 50% in size
Procedure, shortened: (§1)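 Tox21 10K library screened in qHTS format on HepG2 cells carrying RealTime-Glo reagents. Compounds were added after a 5 h preincubation, and the luminescent signal from continuous culture was measured repeatedly during 40 h treatment.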

[8] = qHTS RealTime-Glo MT Cell Viability Assay in HEK293 cells - 32 hour (AID 1224868); also: top concentration of the series differs between compounds; nearly all actives have a fitted effect of over 50% in size
Procedure, shortened: (§2)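 Luminescence generated by NanoLuc from substrate produced by living HEK293 cells served as the viability signal. Each value reflects the reading at its stated time point during continuous 40 h compound exposure at 37 C.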

[9] = A CellTox Green Cytotoxicity Assay to monitor cytotoxicity in HEK293 cells - 0 hour (AID 1224869); also: nearly all actives have a fitted effect of over 50% in size
Procedure, shortened: (§3)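 HEK293 cells premixed with CellTox Green dye were seeded at 600 cells/well and left 5 h at 37 C/5% CO2 before pin transfer of 23 nL compound in DMSO. Fluorescence from dye bound to dead-cell DNA was read during 40 h treatment.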

[10] = qHTS RealTime-Glo MT Cell Viability Assay in HepG2 cells - 40 hour (AID 1224870); also: nearly all actives have a fitted effect of over 50% in size
Procedure, shortened: (§4)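 HepG2 cells mixed with RealTime-Glo MT reagents (NanoLuc plus cell-permeant prosubstrate) were seeded at 600 cells/well, incubated 5 h at 37 C/5% CO2, then pinned with compounds in DMSO; nonlytic luminescence tracked viability during 40 h treatment.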

[11] = A CellTox Green Cytotoxicity Assay to monitor cytotoxicity in HEK293 cells - 40 hour (AID 1224871); also: nearly all actives have a fitted effect of over 45% in size
Procedure, shortened: as §3

[12] = qHTS RealTime-Glo MT Cell Viability Assay in HEK293 cells - 16 hour (AID 1224872)
Procedure, shortened: as §2

[13] = qHTS RealTime-Glo MT Cell Viability Assay in HEK293 cells - 40 hour (AID 1224874); conditions: RealTime-Glo luminescence; max response: hits give low values; also: nearly all actives have a fitted effect of over 50% in size
Procedure, shortened: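 HEK293 cells mixed with RealTime-Glo reagents (NanoLuc plus cell-permeant prosubstrate) at 600 cells/well, preincubated 5 h at 37 C/5% CO2, then given 23 nL compound in DMSO. Nonlytic luminescence from viable cells was read at 0, 8, 16, 24, 32 and 40 h.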

[14] = A CellTox Green Cytotoxicity Assay to monitor cytotoxicity in HEK293 cells - 24 hour (AID 1224875); also: nearly all actives have a fitted effect of over 45% in size
Procedure, shortened: as §3

[15] = A CellTox Green Cytotoxicity Assay to monitor cytotoxicity in HepG2 cells - 16 hour (AID 1224876); also: nearly all actives have a fitted effect of over 45% in size
Procedure, shortened: (§5)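 HepG2 cells were seeded together with the CellTox Green dye at 600 cells/well, left 5 h at 37 C/5% CO2, then given compounds in DMSO. Fluorescence from dye bound to dead-cell DNA was read repeatedly over 40 h of treatment at 37 C.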

[16] = qHTS RealTime-Glo MT Cell Viability Assay in HepG2 cells - 32 hour (AID 1224877); also: nearly all actives have a fitted effect of over 55% in size
Procedure, shortened: as §1

[17] = A CellTox Green Cytotoxicity Assay to monitor cytotoxicity in HepG2 cells - 24 hour (AID 1224878); also: nearly all actives have a fitted effect of over 45% in size
Procedure, shortened: as §5

[18] = A CellTox Green Cytotoxicity Assay to monitor cytotoxicity in HepG2 cells - 40 hour (AID 1224879); also: nearly all actives have a fitted effect of over 40% in size
Procedure, shortened: as §5

[19] = qHTS RealTime-Glo MT Cell Viability Assay in HepG2 cells - 8 hour (AID 1224873); also: nearly all actives have a fitted effect of over 55% in size
Procedure, shortened: as §4
% is scaled to controls: 0 for no effect and ±100 for the full control effect.

C1CCOC1
inactive: Potency [1] | Potency [2] | outcome [3] | Potency [4] | Potency [5] | activity change, positive = activation [6] 1.79% | Potency [7] | Potency [8] | Potency [9] | Potency [10] | Potency [11] | Potency [12] | max response [13] 0.369% | Potency [14] | Potency [15] | Potency [16] | Potency [17] | Potency [18]

CC(C)(C)C1CCCCC1=O (configuration not stated)
inactive: Potency [1] | Potency [2] | outcome [3] | Potency [4] | Potency [7] | Potency [8] | Potency [9] | Potency [10] | Potency [11] | Potency [12] | outcome [19] | max response [13] 10.3% | Potency [14] | Potency [15] | Potency [16] | Potency [17] | Potency [18]

CC(C)CC(=O)OCc1ccccc1
inactive: Potency [1] | Potency [2] | outcome [3] | Potency [4] | Potency [7] | Potency [8] | Potency [9] | Potency [10] | Potency [11] | Potency [12] | max response [13] 3.51% | Potency [14] | Potency [15] | Potency [16] | Potency [17] | Potency [18]

CCN(O)CC
inactive: Potency [1] | Potency [2] | outcome [3] | Potency [4] | Potency [7] | Potency [8] | Potency [9] | Potency [10] | Potency [11] | Potency [12] | outcome [19] | max response [13] 12.4% | Potency [14] | Potency [15] | Potency [16] | Potency [18]

CCCCC(=O)O[C@]1(C(=O)CO)[C@H](C)C[C@H]2[C@@H]3CCC4=CC(=O)C=C[C@]4(C)[C@@]3(F)[C@@H](O)C[C@@]21C
inactive: Potency [1] | Potency [2] | outcome [3] | Potency [5] | activity change, positive = activation [6] -4.32% [at 42.5 µM] | Potency [7] | Potency [8] | Potency [9] | Potency [10] | Potency [11] | Potency [12] | outcome [19] | max response [13] 0.0182% | Potency [14] | Potency [15] | Potency [16] | Potency [17] | Potency [18]

Cc1cc(S(=O)(=O)O)c(N)cc1Cl
inactive: Potency [1] | Potency [2] | outcome [3] | Potency [4] | Potency [7] | Potency [8] | Potency [9] | Potency [10] | Potency [11] | Potency [12] | max response [13] -1.1% | Potency [14] | Potency [15] | Potency [16] | Potency [18]

OCCN(CCO)c1ccccc1
inactive: Potency [1] | Potency [2] | outcome [3] | Potency [4] | Potency [7] | Potency [8] | Potency [9] | Potency [10] | Potency [11] | Potency [12] | outcome [19] | max response [13] 1.89% | Potency [14] | Potency [15] | Potency [16] | Potency [17] | Potency [18]

CCN(CC)C(=O)N(CC)CC
inactive: Potency [1] | Potency [2] | outcome [3] | Potency [7] | Potency [8] | Potency [9] | Potency [10] | Potency [11] | Potency [12] | outcome [19] | max response [13] 4.58% | Potency [14] | Potency [15] | Potency [16] | Potency [18]

Source: PubChem BioAssay (Tox21)
